Screening results as filed in PubChem.
DSG3 Ab inh: inhibitors of pemphigus antibody binding to DSG3, primary screen, biochemical, bead-based, flow cytometry, scFv-GFP. 310,000 tested, 0.48% active. DSG3-coupled beads, scFv-anti-DSG3-GFP binding; active compounds read low. Desmoglein-3 (Homo sapiens), P32926. binding (percent of control), % at 10 µM;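 active = binding more than 3 SD below its plate's average and above zero; inconclusive = below that plate limit but binding exactly zero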;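 note: hits lower antibody fragment binding to DSG3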
Target sequence (P32926 whole entry, looked up, the tested form may be a part): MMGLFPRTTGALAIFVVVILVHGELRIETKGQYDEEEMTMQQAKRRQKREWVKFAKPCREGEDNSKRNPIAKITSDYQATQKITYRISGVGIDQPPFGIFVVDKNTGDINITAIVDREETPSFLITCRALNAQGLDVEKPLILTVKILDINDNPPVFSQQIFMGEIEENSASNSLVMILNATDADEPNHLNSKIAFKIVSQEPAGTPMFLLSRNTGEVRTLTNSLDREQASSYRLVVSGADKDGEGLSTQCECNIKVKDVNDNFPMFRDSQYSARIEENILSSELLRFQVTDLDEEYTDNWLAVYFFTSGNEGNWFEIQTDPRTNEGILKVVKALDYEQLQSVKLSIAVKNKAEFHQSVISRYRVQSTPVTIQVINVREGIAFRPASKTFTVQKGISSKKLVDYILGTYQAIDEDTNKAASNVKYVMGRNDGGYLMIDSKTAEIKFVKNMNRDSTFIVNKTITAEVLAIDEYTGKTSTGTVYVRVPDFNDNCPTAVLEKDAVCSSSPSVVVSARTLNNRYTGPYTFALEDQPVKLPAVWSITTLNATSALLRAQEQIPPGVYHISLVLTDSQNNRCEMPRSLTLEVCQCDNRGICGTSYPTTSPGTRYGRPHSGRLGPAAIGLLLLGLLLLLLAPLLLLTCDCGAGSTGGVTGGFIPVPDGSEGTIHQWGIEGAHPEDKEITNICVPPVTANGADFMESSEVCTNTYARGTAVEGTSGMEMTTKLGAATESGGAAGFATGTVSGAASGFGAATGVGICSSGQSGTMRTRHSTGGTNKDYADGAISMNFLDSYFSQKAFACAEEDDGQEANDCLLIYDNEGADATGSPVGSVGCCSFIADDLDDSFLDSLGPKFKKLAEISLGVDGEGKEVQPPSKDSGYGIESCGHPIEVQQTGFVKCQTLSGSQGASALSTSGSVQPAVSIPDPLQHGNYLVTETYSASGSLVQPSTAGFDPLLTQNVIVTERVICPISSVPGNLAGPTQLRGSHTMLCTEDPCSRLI
NSD2 HMT inh: NSD2 histone methyltransferase inhibitors, primary screen, biochemical, AlphaScreen, single concentration, set 2; Histone-lysine N-methyltransferase NSD2 (Homo sapiens), O96028; inhibition, % at 12.5 µM; 310,000 tested, 0.54% active; AID 743445, 2014; NSD2 peptide methylation, 120 min; in the data active = inhibition above about 50%
CaV13 FRET inh: Primary screen for inhibitors of IQ motif and Ca2+-dependent inactivation inhibitor domain binding in CACNA1D, Förster resonance energy transfer in living cells, …; HEK cells, CFP/YFP FRET ICDI-IQ, plate reader, 10 min; percent FRET-ratio fall versus neutral wells; inhibition, % at 12.3 µM; 340,000 tested, 0.098% active; AID 743397;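 active = mean replicate inhibition of at least 30% and at least 1% of replicates passing that level; inconclusive = only one of the two criteria is met; inactive = neither criterion is met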;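 note: 0% = median of the neutral control wells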
N-glyco inh: increase of ERlucT glycosylation luciferase signal, primary screen, N-linked glycosylation inhibitor project, D54 ERlucT cells, luminescence, set 2 | D54 ERlucT glycosylation luciferase reporter, 24 h; percent of 100 nM tunicamycin response | reporter increase, % at 12.5 µM | 360,000 tested, 0.23% active;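 active = mean luciferase reporter signal, scaled so untreated is 0 and the glycosylation-blocking control 100, at or above a set limit in every replicate; inconclusive = mean reaches the limit but not every replicate does; inactive = mean below the limit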;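 note: luciferase carries N-glycosylation sites so blocking glycosylation raises the light; 0% = median of neutral control wells and 100% = median of 100 nM tunicamycin wells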
ATG4B inh: ATG4B protease inhibitors, primary screen, biochemical, fluorescence, uHTS. Cysteine protease ATG4B (Homo sapiens), Q9Y4P1. ATG4B cleavage of LC3-PLA2, NBD-HPC fluorescence, 1 h. inhibition, % at 8.33 µM. 340,000 tested, 0.51% active; in the data active = inhibition above about 40%
Vif inh: HIV Vif self-association inhibitors, primary screen, imaging, HEK293T, single point; HEK293T cells, Vif self-association by quenched fluorescence, 24 h; inhibition, % at 7.49 µM; 340,000 tested, 0.35% active; AID 602346, 2012; in the data active = inhibition above about 50%, passing the limit was not always enough; inconclusive = no clear call, values can overlap the other calls; inactive = below about 31%
* = called active by the depositor; ? = inconclusive; · = no result shown; + = active, no number. Only some compounds are listed: those with a hit (about 1.9% of all), similar ones and a draw of the others.

SMILES	DSG3 Ab inh	NSD2 HMT inh	CaV13 FRET inh	N-glyco inh	ATG4B inh	Vif inh
COc1ccccc1-c1cc(C(=O)N2CCCc3ccccc32)no1	109	-4	-6	0	26	-2
COc1ccc(-c2nc(CS(=O)(=O)CC(=O)NCc3cccc(F)c3)c(C)o2)cc1	99	·	-6	0	-8	·
COCCn1c(COc2ccccc2)nnc1SCC(N)=O	98	-2	-9	2	-4	60*
Cc1ccc2nsnc2c1NC(=O)c1ccc(-c2cc(Cl)ccc2Cl)o1	101	-3	·	129*	-1	15
O=C(NCc1ccccc1Cl)c1cc([N+](=O)[O-])ccc1Cl	72*	-1	-5	7	5	0
CCOC(=O)N1C/C(=C\c2ccccc2)C(=O)/C(=C/c2ccccc2)C1	95	1	-3	6	3	·
Cc1snc(S(=O)(=O)/C(C#N)=N/Nc2cccc(C(F)(F)F)c2)c1C#N	74*	·	·	0	-7	-7
CCOC(=O)C1=C(C)Nc2ncnn2C1c1cc(OC)ccc1OC (stereo not drawn)	102	-1	-7	2	0	9
NC(=O)c1ccccc1NC(=O)COC(=O)CSCc1cccc(Cl)c1	·	-5	-5	2	0	26
CC(C)c1ccc(N(CC(=O)NC2CCCCC2)C(=O)CCC(=O)Nc2ccccn2)cc1	62*	-8	-3	1	-4	2
CCOc1ccc(C(=O)O[C@H]2[C@H](Cc3ccccc3)NS(=O)(=O)[C@H]3C[C@@H]4C=C[C@]23O4)cc1	94	·	-10	-1	-3	4
CC(C)(C)NC(=O)CON=C1c2ccccc2-c2ccccc21	93	-4	-5	-8	-1	-12
O=C(CCN1CCN(c2ccccc2)CC1)N/N=C/c1ccc(O)c(O)c1O	80*	21	-2	3	-1	1
COC(=O)c1ccc(CC2(C)C(=O)Nc3ccc(OC(F)(F)F)cc32)o1 (stereo not drawn)	·	0	-6	-2	·	5
O=[N+]([O-])c1ccccc1-c1ccc(C(=S)N2CCCCC2)o1	92	20	-5	3	-1	-2
COc1cc(/C=N/NC(=O)c2ccccc2O)ccc1OCC(=O)Nc1ccccc1	92	3	-2	-4	4	2
Cc1ccc(NC(=O)NNC(=O)C2CCN(Cc3ccc(F)cc3Cl)CC2)cc1	50*	-2	-19	-1	-2	·
CN(/C(=N\S(=O)(=O)c1ccccc1)C(F)(F)F)c1ccccc1	107	1	-5	1	-8	64*
O=C1c2ccccc2C(=O)N1CCc1nc2ccccc2c(=O)n1-c1ccccn1	96	0	0	0	-16	-7
Nc1nc(Cl)cc(Oc2ccc([N+](=O)[O-])cc2)n1	55*	-6	-4	0	-3	1
COCCCNC(=O)c1c(N)n(/N=C/c2cccs2)c2nc3ccccc3nc12	79*	-9	-6	-1	-6	-13
CCCC(C(=O)NC1CCCC1)N(C(=O)Cn1nnc(-c2ccc(C)o2)n1)C1CCCC1 (stereo not drawn)	90*	2	-8	-1	-7	-13
O=C(/C=C/c1cccc(F)c1)OCC(=O)N1CCCc2ccccc21	106	-2	-16	0	5	-1
Cc1nc2nc(-c3ccco3)[nH]n2c(=O)c1C	65*	-8	-8	0	4	4
O=S(=O)(c1cccc(S(=O)(=O)N2CCOCC2)c1)N1CCCCCC1	107	0	-1	-1	0	-7
SMILES	DSG3 Ab inh	NSD2 HMT inh	CaV13 FRET inh	N-glyco inh	ATG4B inh	Vif inh
Cn1ncc(Cl)c1C(=O)NCc1cc(C(C)(C)C)n[nH]1	83	-4	-14	0	33	12
O=C(CSc1n[nH]c(-c2ccc(S(=O)(=O)N3CCCCC3)cc2)n1)Nc1nccs1	101	·	·	0	-15	-3
Clc1ccc(-c2nnc(SCc3ccon3)o2)c(Cl)c1	119	7	·	-15	-1	-15
O=[N+]([O-])c1ccc(N2CCN(S(=O)(=O)c3ccc(Cl)cc3)CC2)cc1NCC1CCCO1 (stereo not drawn)	124	0	-9	0	-1	57*
COc1cc(OC)cc(C(=O)OCc2cc3ccccc3[nH]c2=O)c1	80*	·	-5	2	-11	8
O=[N+]([O-])c1ccc(N2CCCC2)cc1N1CCCC1	109	53*	-8	-2	8	-2
O=C(CSc1n[nH]c(-c2ccco2)n1)Nc1ccccc1Cl	43*	2	-6	-1	3	7
CCC(NC(=O)c1cc(COc2ccc(C)nc2)on1)c1ccc(C)cc1 (stereo not drawn)	98	-4	-5	-3	-6	-25
COc1ccc(C2c3cc(OC)c(OC)cc3CCN2C(=O)c2cccc([N+](=O)[O-])c2)cc1OC (stereo not drawn)	118	4	-13	2	-2	10
COc1ccc(S(=O)(=O)Nc2ccc(Cc3ccncc3)cc2)cc1OC	40*	-2	-3	-3	-11	-9
O=C1C(N2CCOCC2)=C(n2nnc3ccccc32)C(=O)c2ccccc21	105	117*	-3	-18	-5	·
Cc1cc2ccccc2n1CCNC(=O)c1cccs1	61*	·	10	-8	-2	0
O=C(CSc1nccn1-c1ccccc1)NCc1ccc(F)cc1	·	0	-3	0	1	-3
CCOc1ccc(-c2nnc(SCC(=O)Nc3ccc4c(c3)c3ccccc3n4CC)n2N)cc1	94	1	-6	73*	3	37
CC(C)C(=O)N(c1ccc(F)cc1)C1C=CS(=O)(=O)C1 (stereo not drawn)	101	·	-7	2	3	6
CCOc1ccccc1C(=O)NC(C(=O)OCC(=O)NNC(=O)c1cccs1)C(C)C (stereo not drawn)	97	10	-6	-3	·	0
Cc1nn(CC(=O)c2ccc(Cl)cc2Cl)c(C)[n+]1N	·	-1	-3	0	-9	2
O=C(NCCO)Nc1ccc2nsnc2c1	89	1	0	0	7	-2
Oc1cccc(Nc2c3ccccc3nc3ccccc23)c1	94	-1	-14	62*	-1	-2
Cc1nn(C)c(C(=O)Nc2ccc(S(=O)(=O)NC34CC5CC(CC(C5)C3)C4)cc2)c1Br	17*	·	·	-5	-13	-19
